Source: PubChem BioAssay
An excerpt weighted towards active compounds, which were near 21% of everything screened.
Cycloheximide cs = counter-screen for Shiga toxin inhibitors: cycloheximide protein synthesis inhibition. cell reporter, cycloheximide protein synthesis inhibition counterscreen. max response, %. actives 12% (n = 300,000). AID 2314; in the data active means max response mostly above about 13%, no sharp cut-off; inactive means mostly below about 14%; further: read at 38.3 µM for the half of the compounds with a filed dose
Shiga toxin inh = Shiga toxin inhibition; Vero cells, Shiga toxin protein synthesis inhibition reporter; inhibition, % at 38.7 µM; actives 9.2% (n = 290,000); AID 2315; in the data active means inhibition mostly above about 28%, no sharp cut-off; inactive means mostly below about 43%
Pf growth 96h = P. falciparum growth inhibition at 96 hours; Potency, µM (top dose mostly 28.7 µM), most hits filed as inhibitors; actives 6.9% (n = 320,000); P. falciparum luciferase reporter growth, 96 h; active means well fitted inhibition curve with a large enough effect; inconclusive means small, poorly fitted or top-dose-only effect, or another doubt; inactive means no such curve, though single readings can be large or run the other way
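Infected RBCs, 2% Hct / 0.05% parasitemia final; luciferase-reporter P. falciparum; cpd 96 h, 37 C, 5% CO2; luciferase detection reagent; luminescence.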
NS1 function inh = inhibitors of influenza NS1 protein function. Potency, µM (doses to about 46.1 µM). actives 0.4% (n = 270,000); further: actives are rising curves; nearly all actives have a fitted effect of over 50% in size
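OD600 was taken as the measure of yeast growth restored by compound in an NS1-expressing S. cerevisiae strain. Cells had been washed out of glucose medium and diluted 1:100 into galactose -URA medium, pH 6.0.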
Pf growth 48h = inhibits P. falciparum growth in the first generation, 48 h; P. falciparum luciferase growth in erythrocytes, 48 h; Potency, µM (doses to about 28.7 µM), usual class: inhibitors; actives 5.9% (n = 310,000); AID 504832; active means well fitted inhibition curve with a large enough effect; inconclusive means small, poorly fitted or top-dose-only effect, or another doubt; inactive means no such curve, though single readings can be large or run the other way
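Parasite viability was followed by luminescence of a genomically integrated firefly luciferase. Cultures held 0.1% parasitemia at 2% hematocrit (final), incubated under 5% CO2 at 37 C.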
SARS PLP yeast = blocks SARS-CoV papain-like protease in a yeast assay | S. cerevisiae expressing SARS-CoV PLpro, growth rescue | Potency, µM (titrated, usually from 32.9 µM), hits mostly activators | actives 0.19% (n = 330,000) | AID 485353; further: nearly all actives have a fitted effect of over 55% in size
Large screens that a line does not name were inactive. Unless noted, the call rests on the fitted dose curve.

CCOC(=O)/C(O)=C(\C#N)c1nc2ccccc2[nH]1	none (no result: NS1 function inh)
NS(=O)(=O)c1ccc(NC(=O)c2ccc(OCC3CCCO3)cc2)cc1 (stereo not given)	none (no result: Cycloheximide cs, Shiga toxin inh, Pf growth 96h, NS1 function inh, Pf growth 48h)
COc1cc(-c2cc(OC)c3c(C)oc(C)c3c(=O)c2)ccc1O	Pf growth 96h 3.7µM, Pf growth 48h inconclusive
CNS(=O)(=O)c1cccc(C(=O)OCc2cc(Cl)cc3c2OCOC3)c1	none
S=C(NCCCN1CCOCC1)Nc1cccc(-c2nnc3n2CCCCC3)c1	Pf growth 96h inconclusive (no result: NS1 function inh)
CCCc1cc(Nc2c(C)n(C)n(-c3ccccc3)c2=O)n2c(nc3ccccc32)c1C#N	NS1 function inh inconclusive, Pf growth 48h 1.7µM
Cc1ccc(NC(=S)N2CCCC(c3nc4ccccc4[nH]3)C2)cc1 (stereo not given)	none
O=C(N/N=C(\c1ccccc1)c1cccnc1)c1cccc(F)c1	Pf growth 96h inconclusive, Pf growth 48h 1.9µM
O=S(=O)(Nc1cccc2c1ccc1cccn12)c1cccs1	none
COc1ccc(C(=O)Nc2ccc(Br)cc2F)cc1S(=O)(=O)N1CCCC1	Pf growth 96h 10.4µM, Pf growth 48h inconclusive (no result: Cycloheximide cs, Shiga toxin inh, NS1 function inh)
Cc1ccccc1NC(=O)c1ccccc1NC(=O)CCC(=O)O	none
O=C(c1ccccc1)c1ccc(CN2C(=O)c3ccccc3C2=O)o1	none
COC(=O)c1c(-c2c(Cl)cccc2Cl)noc1C(=O)NN	Pf growth 48h inconclusive
COC(=O)CSc1nnc(-c2sc3ccccc3c2Cl)o1	Pf growth 96h inconclusive
CN(C)CCN(C(=O)c1ccc2c(c1)OCCO2)c1nc2cc3c(cc2s1)OCO3	Cycloheximide cs 55
O=C(c1cc2nc(-c3ccco3)cc(C(F)(F)F)n2n1)N1CCN(Cc2ccccc2)CC1	Pf growth 48h inconclusive (no result: Pf growth 96h)
COc1ccc(O)c(CN2CCCC(N3CCN(c4ccccc4OC)CC3)C2)c1 (stereo not given)	Pf growth 48h inconclusive
Cn1c(CSCc2ccc(F)cc2)nnc1SCC(=O)Nc1nccs1	Pf growth 48h inconclusive (no result: Pf growth 96h)
COc1cccc(CC2(CO)CCCN(Cc3[nH]c4ccc(C)cc4c3C)C2)c1 (stereo not given)	Pf growth 96h 5.9µM, Pf growth 48h 9.3µM
O=C(ON=C1CCN(S(=O)(=O)c2ccccc2)CC1)c1ccc(F)cc1	none
Cc1ccc2nc(-c3cccc(S(=O)(=O)N(C)C)c3)cn2c1	Cycloheximide cs 54, Shiga toxin inh active
O=C(Nc1ccc(F)cc1)Nc1ccc(N2CCCC2)c(S(=O)(=O)Nc2ccccc2Cl)c1	Pf growth 96h 4.65µM, Pf growth 48h 9.28µM
COc1ccc(-c2sc3ccc(N4CCOCC4)cc3c2C#CC(C)(C)O)cc1	Pf growth 96h 2.62µM, Pf growth 48h inconclusive (no result: Cycloheximide cs, Shiga toxin inh, NS1 function inh)
CN(C)CCN(C(=O)c1ccc(S(=O)(=O)N(C)CC2CCCO2)cc1)c1nc2cc3c(cc2s1)OCO3 (stereo not given)	Cycloheximide cs 25
COc1ccc(C(=O)N/N=C(/C)c2cccc(NC(=O)C(F)(F)F)c2)cc1	Cycloheximide cs 37, Shiga toxin inh 73
O=C(c1cn(-c2ccccc2)nc1-c1cccnc1)N1CCN(S(=O)(=O)c2cccc(F)c2)CC1	Pf growth 96h inconclusive, Pf growth 48h inconclusive (no result: Cycloheximide cs, Shiga toxin inh, NS1 function inh)
CCC(C)NC(=O)CSC1=Nc2ccccc2C2=NC(CC(=O)NCc3ccccc3)C(=O)N12 (stereo not given)	Pf growth 48h 9.3µM
COc1ccc(CC(=O)Nc2ccc(S(=O)(=O)N(C)C)cc2)cc1OC	none
COc1ccc(-c2cc(=O)oc3cc(OCC(=O)N4C[C@H]5C[C@@H](C4)c4cccc(=O)n4C5)ccc23)cc1	Pf growth 96h inconclusive, Pf growth 48h inconclusive
C=C(C)CSc1nc2nc(C)cc(C)n2n1	none
O=C(Cn1nc2ccccc2n1)N/N=C/c1cc([N+](=O)[O-])ccc1O	Pf growth 96h inconclusive, Pf growth 48h 4.65µM (no result: NS1 function inh)
CC12CCC(=O)N1C(C(=O)NNC(=O)COc1ccccc1Cl)CS2 (stereo not given)	none (no result: Cycloheximide cs, Shiga toxin inh, NS1 function inh)
CCOc1ccc(N(CC(=O)NC2CCCCC2)C(=O)CCC(=O)Nc2nccs2)cc1	Pf growth 48h 7.4µM
CCCCn1cnc2cc(NCc3cccc(OC)c3O)ccc21	Cycloheximide cs 19, Shiga toxin inh 103
COc1ccc(C)cc1NC(=O)c1cnc2n(c1=O)CCS2	Cycloheximide cs 10.1, Pf growth 96h inconclusive
CCOc1ccc(CC(=O)NNC(=O)/C=C/C(=O)O)cc1	none
COc1cccc(C(=O)Nc2ccc(S(=O)(=O)N3CCCCC3)cc2)c1OC	Pf growth 96h 5.2µM, Pf growth 48h 12µM
